Composite z-score and z-score data for 14 compounds are collected here from PubChem BioAssay.

Calls of active or inactive are those of the source.

The test system of experiment [1] is PRMT1 (protein arginine N-methyltransferase 1). The experiment is described as follows: small molecules binding arginine methyltransferase PRMT1 – biochemical, small-molecule microarray, 635 nm fluorescence, primary screen (AID 1088).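 Also: binding of Prmt1 protein to compounds spotted on small-molecule microarray slides.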 Conditions: higher = more signal.
Experiment [2] is described as follows: growth effects on S. cerevisiae YJM789 – YJM789 clinical isolate, OD600, 24 h, basal, primary screen (AID 1089).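 Also: growth of clinical yeast isolate S. cerevisiae YJM 789 seeded 1000 cells per well; test concentration not given here.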 The settings on record: higher = more signal, called active from +8 up or from −8 down.
Experiment [3] is described as follows: S. pombe growth modifiers, basal conditions – strain 972, OD600, 24 h, no modulator, primary screen (AID 1090).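 Also: basal condition with compound alone and no growth modifier present; test concentration not given here.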 The settings on record: S. pombe 972 growth, higher = more signal, called active from +8 up or from −8 down.
Experiment [4] is described as follows: budding yeast growth modifiers under rapamycin – strain BY4716, OD600, 96 h, primary screen (AID 1091). Also: test concentration not given here. Conditions: S. cerevisiae BY4716 + rapamycin, higher = more signal, called active from +8 up or from −8 down.
Experiment [5] concerns the target Torsin-1A-interacting protein 2 (Homo sapiens) (UniProt Q8NFQ8). Kind of experiment: small molecules binding lysate-expressed LULL1 – cell lysate, human LULL1 lysate, 635/667 nm fluorescence, primary screen (AID 1092).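 Also: probe is lysate of COS7 cells overexpressing human LULL1; score merges per-feature 667 nm fluorescence with signal-to-noise.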 Conditions: small-molecule microarray, hLULL1 lysate binding, 635 nm fluorescence; higher = more signal.
Experiment [6] in a line: optical density change of DRC41 E. coli – strain DRC41, OD650, 24 h, E. coli filamentation project, primary screen (AID 1093).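 Also: MC1000 strain lacking acrAB efflux and sulA so SOS filamentation is blocked; test concentration not given here.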 Conditions: E. coli DRC41 growth, higher = more signal, called active from +8 up or from −8 down.
The nature of experiment [7]: probe aLefty2 binding to arrayed compounds – biochemical, biotinylated probe, 635/667 nm fluorescence, primary screen (AID 1094).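 Also: score merges spot fluorescence near 667 nm with spot signal-to-noise ratio.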 Conditions: small-molecule microarray, higher = more signal.
Experiment [8] deals with Noggin (protein binding on small-molecule microarray). Kind of experiment: small molecules binding Noggin protein – biochemical, 635/667 nm fluorescence, primary screen (AID 1095).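 Also: score merges 667 nm feature fluorescence with signal to noise over triplicate slides.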 Conditions: 635 nm fluorescence, higher = more signal.
Experiment [9] has as its target Neurogenic locus notch homolog protein 3 (Homo sapiens) (UniProt Q9UM47). Kind of experiment: small molecules binding NOTCH3 protein – biochemical, 635/667 nm fluorescence, primary screen (AID 1096). The settings on record: small-molecule microarray, 635 nm fluorescence, higher = more signal.
Experiment [10] is described as follows: probe aEGFR binding to arrayed compounds – biochemical, biotinylated probe, 635/667 nm fluorescence, primary screen (AID 1097).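 Also: probe is a biotinylated anti-EGFR antibody binding compounds printed on slides; score combines fluorescence near 667 nm and signal to noise of each spot.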 Conditions: small-molecule microarray, higher = more signal.

Chain of Torsin-1A-interacting protein 2 (Homo sapiens) (Q8NFQ8 whole entry, looked up): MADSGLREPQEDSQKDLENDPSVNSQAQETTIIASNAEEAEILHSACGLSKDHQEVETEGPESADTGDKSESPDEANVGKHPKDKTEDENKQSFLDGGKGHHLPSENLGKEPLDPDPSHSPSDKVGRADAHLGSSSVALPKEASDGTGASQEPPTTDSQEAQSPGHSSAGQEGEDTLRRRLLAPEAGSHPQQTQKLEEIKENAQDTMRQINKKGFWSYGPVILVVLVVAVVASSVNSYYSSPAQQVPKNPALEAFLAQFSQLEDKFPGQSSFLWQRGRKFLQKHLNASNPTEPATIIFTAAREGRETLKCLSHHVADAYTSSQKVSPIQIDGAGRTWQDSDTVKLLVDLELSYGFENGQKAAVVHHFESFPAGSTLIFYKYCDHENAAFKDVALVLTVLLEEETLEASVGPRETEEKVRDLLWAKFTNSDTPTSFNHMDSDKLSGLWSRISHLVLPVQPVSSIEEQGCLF
Chain of Neurogenic locus notch homolog protein 3 (Homo sapiens) (Q9UM47 whole entry, looked up): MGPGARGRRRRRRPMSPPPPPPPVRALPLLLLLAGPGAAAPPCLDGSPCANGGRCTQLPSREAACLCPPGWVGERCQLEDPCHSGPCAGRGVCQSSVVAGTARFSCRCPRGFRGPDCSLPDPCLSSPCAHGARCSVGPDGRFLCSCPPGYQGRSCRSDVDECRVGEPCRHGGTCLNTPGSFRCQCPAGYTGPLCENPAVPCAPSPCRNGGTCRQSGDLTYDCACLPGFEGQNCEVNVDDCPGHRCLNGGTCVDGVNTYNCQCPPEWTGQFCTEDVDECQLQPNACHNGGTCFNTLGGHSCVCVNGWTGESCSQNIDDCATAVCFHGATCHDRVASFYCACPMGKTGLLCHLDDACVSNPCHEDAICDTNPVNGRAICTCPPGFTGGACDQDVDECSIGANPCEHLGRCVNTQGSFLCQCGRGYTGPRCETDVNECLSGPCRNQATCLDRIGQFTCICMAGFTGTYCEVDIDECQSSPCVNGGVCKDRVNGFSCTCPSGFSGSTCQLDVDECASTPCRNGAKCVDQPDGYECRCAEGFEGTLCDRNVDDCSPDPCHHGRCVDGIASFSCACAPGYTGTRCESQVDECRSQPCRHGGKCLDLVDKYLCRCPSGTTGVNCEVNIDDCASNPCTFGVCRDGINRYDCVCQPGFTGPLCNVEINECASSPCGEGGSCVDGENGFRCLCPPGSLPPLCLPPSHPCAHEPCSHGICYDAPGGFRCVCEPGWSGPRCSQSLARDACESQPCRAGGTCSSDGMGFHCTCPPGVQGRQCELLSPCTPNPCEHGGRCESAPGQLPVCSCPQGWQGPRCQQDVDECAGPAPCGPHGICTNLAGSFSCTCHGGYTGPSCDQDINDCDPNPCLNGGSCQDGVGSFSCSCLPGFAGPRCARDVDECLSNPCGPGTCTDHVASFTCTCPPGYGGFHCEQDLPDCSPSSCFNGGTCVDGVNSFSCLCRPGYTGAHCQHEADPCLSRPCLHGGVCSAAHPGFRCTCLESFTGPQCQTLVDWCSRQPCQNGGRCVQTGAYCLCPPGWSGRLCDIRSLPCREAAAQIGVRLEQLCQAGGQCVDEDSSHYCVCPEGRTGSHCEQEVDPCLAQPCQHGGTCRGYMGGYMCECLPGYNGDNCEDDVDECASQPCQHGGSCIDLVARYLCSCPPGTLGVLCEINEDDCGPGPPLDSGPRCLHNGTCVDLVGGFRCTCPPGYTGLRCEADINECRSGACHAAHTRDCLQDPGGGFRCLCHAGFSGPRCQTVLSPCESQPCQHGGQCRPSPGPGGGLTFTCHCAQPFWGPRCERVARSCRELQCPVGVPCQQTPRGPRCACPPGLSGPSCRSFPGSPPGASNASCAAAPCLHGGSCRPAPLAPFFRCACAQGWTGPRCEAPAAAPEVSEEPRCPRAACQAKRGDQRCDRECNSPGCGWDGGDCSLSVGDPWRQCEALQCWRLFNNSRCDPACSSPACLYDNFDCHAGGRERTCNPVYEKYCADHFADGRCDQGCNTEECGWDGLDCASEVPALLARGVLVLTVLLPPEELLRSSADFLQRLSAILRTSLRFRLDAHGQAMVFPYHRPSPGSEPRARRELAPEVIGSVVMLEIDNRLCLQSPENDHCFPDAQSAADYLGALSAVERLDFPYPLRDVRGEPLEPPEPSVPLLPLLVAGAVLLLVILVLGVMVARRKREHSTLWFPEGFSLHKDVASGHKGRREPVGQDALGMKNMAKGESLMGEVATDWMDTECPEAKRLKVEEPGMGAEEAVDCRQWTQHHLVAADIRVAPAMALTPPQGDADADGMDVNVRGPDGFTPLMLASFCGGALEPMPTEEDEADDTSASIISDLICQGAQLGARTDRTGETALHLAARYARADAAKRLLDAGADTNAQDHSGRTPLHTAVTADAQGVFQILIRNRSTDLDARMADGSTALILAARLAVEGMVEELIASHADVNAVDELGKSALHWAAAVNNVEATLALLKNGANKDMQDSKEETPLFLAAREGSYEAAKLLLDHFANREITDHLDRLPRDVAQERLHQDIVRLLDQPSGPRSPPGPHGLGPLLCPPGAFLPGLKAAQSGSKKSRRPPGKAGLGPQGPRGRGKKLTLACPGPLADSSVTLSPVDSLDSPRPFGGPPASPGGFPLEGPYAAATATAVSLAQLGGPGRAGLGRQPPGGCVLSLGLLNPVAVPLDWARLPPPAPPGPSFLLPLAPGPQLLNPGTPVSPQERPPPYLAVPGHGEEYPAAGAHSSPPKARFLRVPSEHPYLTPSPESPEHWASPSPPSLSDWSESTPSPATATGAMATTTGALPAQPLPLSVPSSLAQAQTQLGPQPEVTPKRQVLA

Consider `COCCCNC(=O)[C@]1(Cc2ccccc2CN=[N+]=[N-])N=C(c2ccc(OCCCO)cc2)O[C@@H]1c1ccccc1N=[N+]=[N-]`, for which the composite z-score in experiment [1] was 0.772; in experiment [5], 2.27; in experiment [7] it was 0.862; in experiment [8], 0.0289; in [9], -0.217; in [10] it was 0.371. Also, the z-score is -0.499 (inactive) in experiment [2], 1.07 (inactive) in experiment [3], 4.98 (inactive) in experiment [4] and 1.11 (inactive) in experiment [6].
As for `COC(=O)[C@@]1(Cc2ccc(OC)cc2)[C@@H]2[C@@H](CC(=O)[C@H]2CC(=O)C(=O)N(C)C)CN1C(=O)c1ccccc1`, the composite z-score is 0.707 in experiment [1]; 3.24 in experiment [5]; 1.11 in experiment [7]; -0.458 in [8]; 1.01 in experiment [9]; 0.766 in [10]. For the same compound, the z-score in experiment [2] is -0.0616 (inactive); in [3] it was 1.61 (inactive); in [4], 3.34 (inactive); in experiment [6], -0.163 (inactive).
For `CCOC(=O)C1=CCC(c2ccncc2)N(S(=O)(=O)c2ccc(C)cc2)C1` (stereo not given), the composite z-score in experiment [1] was 1.36; in [5], 3.84; in experiment [7], -0.0585; in [8], 0.361; in [9], 1.09; in [10], 0.0642. Moreover, the z-score was -2.24 (inactive) in [2], -2.69 (inactive) in experiment [3], 8.79 (active) in [4] and 0.336 (inactive) in [6].
For `O=C1C2C=CC(C(O)c3ccccn3)N(Nc3ccc([N+](=O)[O-])cc3)C2C(=O)N1c1ccccc1` (stereo not given), the composite z-score in experiment [1] is 0.379; in experiment [5] it was 1.12; in [7] it was -0.248; in experiment [8], -0.493; in experiment [9], 0.772; in experiment [10], -0.047. Further, the z-score in experiment [2] was -0.931 (inactive); in experiment [3], 0.587 (inactive); in experiment [4], -0.622 (inactive); in experiment [6], -1.36 (inactive).
Consider `CC(C)(C)OC(=O)CC[C@]1(C(=O)N2CCOCC2)COC(c2ccc(OCCCO)cc2)=N1`, for which the composite z-score was 0.786 in [1]; 3.6 in experiment [5]; 0.0665 in [7]; -0.778 in experiment [8]; -0.526 in [9]; 0.94 in experiment [10]. The z-score in experiment [2] is 1.04 (inactive); in [3] it was 0.487 (inactive); in [4], 0.911 (inactive); in experiment [6] it was 1.66 (inactive).
In the case of `O=C1C2C=CC(C(O)C3CCCCC3)N(Nc3ccccc3F)C2C(=O)N1c1ccccc1` (stereo not given), the composite z-score in experiment [1] stood at 1.55; in experiment [5], 3.24; in [7] it was 0.79; in [8] it was 0.0994; in experiment [9] it was 1.02; in [10], 0.239. Moreover, the z-score is 0.968 (inactive) in experiment [2], -0.645 (inactive) in experiment [3], 0.515 (inactive) in experiment [4] and 0.256 (inactive) in experiment [6].
With `O=C1OCC=C[C@H]2OC34C=CCN(Cn5nnc6ccccc65)C(=O)[C@H]3N(CCO)C(=O)[C@@H]4[C@@H]12` (stereo not given in full), the composite z-score in experiment [1] is 0.551; in experiment [5], 2.55; in [7], -0.0368; in experiment [8] it was -1.88; in experiment [9], -0.481; in [10], -0.171. Moreover, the z-score in [2] is 0.936 (inactive); in experiment [3], 0.159 (inactive); in experiment [4] it was 0.294 (inactive); in experiment [6], -0.55 (inactive).
With `C=CCOC(=O)[C@H]1[C@@H]2C(=O)O[C@@H](c3ccccc3)[C@@H](c3ccccc3)N2[C@@H](c2ccc(OCCOC(=O)[C@@H]3C[C@@H]4C(=O)N[C@@H](Cc5ccccc5)C(=O)N4[C@@H]3c3ccc(O)cc3)cc2)[C@]12C(=O)Nc1ccc(I)cc12`, the composite z-score in [1] is 1.34; in experiment [5], 1.93; in experiment [7], -0.0666; in experiment [8] it was 1.49; in experiment [9], 0.918; in experiment [10], -0.0119. The z-score in experiment [2] was 1.77 (inactive); in experiment [3] it was 2.14 (inactive); in experiment [4] it was 5.89 (inactive); in experiment [6], 0.114 (inactive).
On to `CCCC=C(CCC)[C@@H](NC(=O)c1ccc(C(=O)OC)cc1)c1ccc(C(=O)OC)cc1`, for which the composite z-score in experiment [1] came out at 0.0599; in experiment [5], 2.85; in [7] it was 0.177; in experiment [8], 0.294; in experiment [9] it was 0.251; in experiment [10], 0.0173. Besides, the z-score in experiment [2] was 0.57 (inactive); in experiment [3] it was 0.311 (inactive); in experiment [4], 0.182 (inactive); in experiment [6] it was -1.29 (inactive).
For `CCCNC(=O)[C@@]1(Sc2ccc(C)cc2)CC(=O)N(Cc2cc(C(F)(F)F)cc(C(F)(F)F)c2)[C@@H]1c1ccc(CO)cc1`, the composite z-score in experiment [1] is 0.805; in [5] it was 1.8; in experiment [7] it was -0.122; in [8], -1.13; in experiment [9] it was -0.542; in [10], -0.165. In addition, the z-score in [2] was -0.0276 (inactive); in [3], -1.16 (inactive); in [4], -0.835 (inactive); in [6], -0.212 (inactive).
`COC(=O)C1=CC(c2ccc(CO)cc2)=CC(C2CC2)N(Cc2cc3c(cc2Br)OCO3)C=C1C(=O)OC` (stereo not given): the composite z-score turned out to be 1.54 in [1]; 2.87 in [5]; 0.479 in [7]; 0.092 in experiment [8]; 1.11 in experiment [9]; 0.46 in experiment [10]. Besides, the z-score in experiment [2] was -0.644 (inactive); in [3], -2.47 (inactive); in [4], -2.01 (inactive); in experiment [6] it was 0.841 (inactive).
With `O=C1OCCC/C=C\[C@H]2OC34C=CCN(Cc5ccccc5)C(=O)[C@H]3N(CCO)C(=O)[C@@H]4C12` (stereo not given in full), the composite z-score in experiment [1] was 0.216; in [5], 2.22; in [7], 0.235; in experiment [8], -0.353; in experiment [9], 0.0094; in [10], 0.0618. The z-score in [2] was -0.27 (inactive); in experiment [3], -1.72 (inactive); in experiment [4], -0.462 (inactive); in experiment [6], 2.29 (inactive).
For the compound `CC(C)Cc1ccc(CN2CC[C@@H](NC(=O)c3ccccc3)C2)cc1`, the composite z-score is -0.174 in [1]; -0.0003 in experiment [5]; -0.167 in experiment [7]; 0.666 in experiment [8]; -0.0255 in [9]; -0.157 in experiment [10]. Also, the z-score was -0.216 (inactive) in [2], -21.2 (active) in [3], 0.237 (inactive) in experiment [4] and -0.219 (inactive) in experiment [6].
`COc1cc2c(cc1O)C(C)N(Cc1sc3ccccc3c1Cl)CC2` (stereo not given): the composite z-score in [1] is -0.77; in [5] it was -0.0038; in [7] it was 0.107; in experiment [8], -0.417; in experiment [9], -0.88; in [10] it was -0.2. In addition, the z-score is 0.173 (inactive) in experiment [2], -12.3 (active) in [3], -1.6 (inactive) in [4] and 0.566 (inactive) in experiment [6].
